The source of these data is PubChem BioAssay.

Calls of active or inactive are those of the source.

Assay [1] in a line: A549 cell viability effects, profiling panel, calcein-AM fluorescence, 48 h, basal (AID 1162). As to conditions: higher = more signal.
Assay [2] is described as follows: adipocyte viability effects, profiling panel, cell-based, 3T3-L1 adipocytes, calcein-AM fluorescence, 48 h, basal (AID 1163). The note with it: 3T3-L1 adipocytes viability, higher = more signal.
Assay [3] can be described thus: HepG2 cell viability effects, profiling panel, calcein-AM fluorescence, 48 h, basal (AID 1164). As to conditions: higher = more signal.
A short description of assay [4]: MM1S cell viability effects, profiling panel, calcein-AM fluorescence, 48 h, basal (AID 1165).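 Further: viability of MM1S multiple myeloma cells under basal unstimulated conditions.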 The note with it: higher = more signal.
The nature of assay [5]: basal RPMI8226 viability, no added stimulus, profiling panel, cell-based, calcein-AM fluorescence, 48 h, PK04 Diversity Set (AID 1166).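 Further: cells grown under basal conditions without added stimulus.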 As to conditions: RPMI8226 myeloma viability, higher = more signal.
Assay [6] can be described thus: basal HepG2 mitochondrial membrane potential changes, profiling panel, cell-based, JC-1 fluorescence, 24 h, 100 nL compound (AID 1167). As to conditions: higher = more signal.
Assay [7] can be described thus: basal 3T3-L1 adipocyte mitochondrial potential changes, profiling panel, cell-based, JC-1 fluorescence, 3T3-L1 adipocytes, 24 h, 100 nL compound (AID 1168). As to conditions: JC-1 mitochondrial fluorescence, higher = more signal, called active from +8 up or from −8 down.
Assay [8] can be described thus: basal RPMI8226 mitochondrial membrane potential changes, profiling panel, cell-based, JC-1 fluorescence, 24 h, 100 nL compound (AID 1169). As to conditions: RPMI8226 myeloma, JC-1 mitochondrial potential fluorescence, higher = more signal.
Assay [9] is described as follows: basal MM1S mitochondrial membrane potential changes, profiling panel, cell-based, JC-1 fluorescence, 24 h, 100 nL compound (AID 1170). The note with it: higher = more signal.
Assay [10] is described as follows: A549 lung cancer cell viability effects, profiling panel, resazurin fluorescence, 24 h, PK04 Diversity Set (AID 1171). As to conditions: higher = more signal, called active from +8 up or from −8 down. A general note: Alamar Blue is a resazurin reagent that responds to reducing activity.
Further: test concentration not given here.

As for `COc1ccc([C@H]2OC[C@@H]3C[C@H](Cc4ccccc4)C(=O)N32)cc1`, the z-score was -0.799 in assay [1]; -0.835 in assay [2]; -0.459 in [3]; 0.191 in assay [4]; -0.598 in [5]; -0.703 in assay [6]. Further, the z-score in [7] was 0.0558 (inactive); in [8], 0.00274; in assay [9], -0.393; in [10], -0.116 (inactive).
`CCOC(=O)C1=C[C@@H](c2ccccc2)N(S(=O)(=O)c2ccc(C)cc2)[C@H]1c1ccc(OC)cc1`: the z-score in assay [1] was -0.841; in [2], -0.0112; in assay [3] it was -0.157; in assay [4], -0.62; in assay [5] it was -0.926; in assay [6], 1.03. Moreover, the z-score in [7] was -0.708 (inactive); in assay [8] it was 0.692; in assay [9] it was -0.441; in assay [10], 1.63 (inactive).
As for `COc1ccc(C#Cc2ccc3c(c2)[C@]2(C(=O)N3)[C@H](C(=O)O)[C@H]3C(=O)O[C@H](c4ccccc4)[C@H](c4ccccc4)N3[C@@H]2c2ccc(O)cc2)cc1`, the z-score is -0.483 in assay [1]; 1.65 in assay [2]; -0.176 in [3]; -2.61 in assay [4]; -3.91 in [5]; -3.99 in assay [6]. Further, the z-score in assay [7] was -1.15 (inactive); in [8] it was -0.85; in [9] it was -0.623; in assay [10], 0.199 (inactive).
With `CC[C@@H]1C=C(C(=O)O)[C@H](c2ccccc2)N1S(=O)(=O)c1ccc(C)cc1`, the z-score in [1] was -0.71; in [2] it was -1.48; in [3] it was -1.22; in assay [4], -0.0502; in [5], -0.674; in assay [6] it was -0.93. Moreover, the z-score in assay [7] is -0.703 (inactive); in assay [8], 0.77; in assay [9] it was -0.76; in assay [10], -0.687 (inactive).
As to `NC(=O)NCC#Cc1ccc2c(c1)[C@]1(C(=O)N2)[C@H](c2ccccc2OCCO)N2[C@H](c3ccccc3)[C@H](c3ccccc3)OC(=O)[C@H]2[C@@H]1C(=O)NC[C@H](O)c1ccccc1`, the z-score is 1.2 in assay [1]; 0.37 in [2]; -0.13 in [3]; 0.493 in assay [4]; 0.865 in assay [5]; -0.159 in assay [6]. The z-score in [7] was 0.43 (inactive); in assay [8] it was 0.208; in assay [9], 0.359; in [10], 0.635 (inactive).
Turning to `O=C1N(CCS(=O)(=O)c2ccccc2)c2ccccc2[C@H]2OC(c3ccc(OCCCO)cc3)=N[C@@]12Cc1ccccc1`, the z-score in assay [1] was -0.386; in [2], 0.726; in assay [3] it was -0.763; in assay [4], -2.18; in [5] it was -2.65; in [6] it was -0.654. Moreover, the z-score in assay [7] is 0.777 (inactive); in assay [8], -1.19; in assay [9], -2.19; in assay [10] it was -1.02 (inactive).
For the compound `Cc1ccc(NN2C(C(O)c3c(F)cccc3Cl)C=CC3C(=O)N(C4CCCCC4)C(=O)C32)cc1` (stereo not given), the z-score in assay [1] was 0.57; in [2], -0.617; in [3], 0.934; in assay [4] it was 0.949; in assay [5], 0.451; in [6], -0.511. Besides, the z-score in assay [7] is 0.165 (inactive); in assay [8], 0.0377; in assay [9], -1.04; in assay [10], 0.693 (inactive).
For the compound `CCC1=C2CN(Cc3ccccc3)[C@@H](C(=O)Cc3ccccc3)C2C=CCC1` (stereo not given in full), the z-score was 0.0398 in [1]; 1.47 in [2]; -0.342 in [3]; 0.435 in assay [4]; -0.96 in assay [5]; 0.821 in [6]. Moreover, the z-score is 0.152 (inactive) in assay [7], 0.424 in assay [8], -0.948 in [9] and 0.822 (inactive) in [10].
As for `CN(C)C(=O)[C@@]1(Cc2ccccc2CN=[N+]=[N-])N=C(c2ccc(OCCCO)cc2)O[C@H]1c1ccccc1N=[N+]=[N-]`, the z-score in assay [1] was -1.63; in assay [2] it was 2; in [3], -2.15; in assay [4], -3.03; in assay [5], -3.98; in assay [6] it was 0.129. The z-score is -0.052 (inactive) in [7], -1.08 in assay [8], -0.796 in assay [9] and -2.09 (inactive) in assay [10].
As to `CCCCC(CC)C(O)C1C=CC2C(=O)N(c3ccccc3)C(=O)C2N1Nc1ccc(C#N)cc1` (stereo not given), the z-score in assay [1] was 1.99; in [2], -0.494; in [3] it was 2.34; in assay [4] it was 0.0084; in assay [5] it was 0.368; in assay [6], -1.31. Further, the z-score in assay [7] was -1.61 (inactive); in assay [8] it was 0.0604; in assay [9], -0.679; in assay [10], 0.857 (inactive).
For `C=C(COC)C(=O)CC[C@@H](OC(C)=O)c1cccc(OCCO)c1`, the z-score is 0.851 in [1]; 0.617 in [2]; -0.4 in [3]; -3.46 in assay [4]; -0.496 in assay [5]; -0.0521 in assay [6]. The z-score in [7] is -0.196 (inactive); in assay [8], 0.0392; in [9] it was -0.274; in assay [10], 0.387 (inactive).
As to `COCCOC(=O)N1C(=O)[C@@]2(c3cc(C#CC4(O)CCCCCC4)ccc31)[C@H](C(=O)N1CCc3cc(OC)c(OC)cc3C1)[C@H]1C(=O)O[C@H](c3ccccc3)[C@H](c3ccccc3)N1[C@@H]2c1ccc(OCCO)cc1`, the z-score in [1] was -0.111; in [2], 0.172; in assay [3], -0.653; in assay [4], -1.83; in assay [5] it was -0.468; in assay [6], -0.32. For the same compound, the z-score is 0.354 (inactive) in assay [7], -0.542 in [8], -1.39 in assay [9] and -0.317 (inactive) in assay [10].
Turning to `C#Cc1cc2ccccc2oc1=O`, the z-score in assay [1] was -1.35; in [2] it was -1.04; in [3], -0.651; in assay [4], -0.932; in assay [5], -0.414; in assay [6] it was -1.5. Also, the z-score in assay [7] is 0.272 (inactive); in assay [8], 0.923; in assay [9], -0.99; in assay [10] it was -0.629 (inactive).
Take `O=c1cccc(-c2ccc([N+](=O)[O-])cc2)o1`: the z-score in [1] is 0.419; in assay [2], 0.294; in assay [3] it was 0.273; in assay [4], -0.369; in [5] it was -0.308; in [6], 0.302. The z-score was 0.543 (inactive) in assay [7], 0.379 in [8], -1.01 in assay [9] and -0.0447 (inactive) in [10].
